High-throughput results from PubChem BioAssay.
A selection: hits, their analogues and other compounds. The true share with any hit is near 11%.
JMJD2A Tudor inh – JMJD2A Tudor domain (human) inhibition. Potency, µM (series often up to 114 µM), hits mostly inhibitors. O75164. AlphaScreen JMJD2A-Tudor / H3K4me3 peptide binding. 390,000 compounds, 4.4% hits; also: nearly all actives have a fitted effect of over 50% in size
PI5P4K alpha inh – inhibitors of human PI5P4K alpha. AID 652105. max response, %. PI5P4Kalpha enzyme, ADP-Glo luminescence, 60 min; hits give low values. 330,000 compounds, 1.2% hits. P48426; active = max response of -50% or lower; inconclusive = between -30% and -50%; inactive = -30% or higher; also: value at the top dose of about 77 µM
Target sequence (P48426 whole entry, looked up): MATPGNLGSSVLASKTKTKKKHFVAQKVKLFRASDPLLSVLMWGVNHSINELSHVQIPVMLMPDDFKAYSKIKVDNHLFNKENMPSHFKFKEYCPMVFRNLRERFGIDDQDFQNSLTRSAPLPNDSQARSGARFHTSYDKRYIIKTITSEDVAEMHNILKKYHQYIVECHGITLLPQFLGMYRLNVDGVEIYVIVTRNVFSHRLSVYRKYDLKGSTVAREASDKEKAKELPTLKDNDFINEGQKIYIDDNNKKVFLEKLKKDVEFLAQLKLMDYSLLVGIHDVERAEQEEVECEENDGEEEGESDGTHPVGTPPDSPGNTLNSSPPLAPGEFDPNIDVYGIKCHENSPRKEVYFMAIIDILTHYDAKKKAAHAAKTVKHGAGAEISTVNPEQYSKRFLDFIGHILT
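PI5P4Kalpha ADP-Glo assay; 5 microM ATP final; 60 min RT reaction; HEPES pH 7.4/EGTA/CHAPS, 5% DMSO; controls lacking substrate or enzyme; luminescent end-point.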
G9a inh – blocks human histone lysine methyltransferase G9a | 350,000 compounds, 8.8% hits | G9a H3K9 monomethylation, AlphaScreen, 2 h | Potency, µM (titrated, usually from 102 µM), actives largely listed as inhibitors; also: nearly all actives have a fitted effect of over 75% in size
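Quantitative HTS format: methyltransferase activity on a biotin-tagged H3K9 peptide is measured by AlphaScreen, using a rabbit anti-monomethyl-H3K9 antibody with streptavidin donor and anti-IgG acceptor beads. Final levels are 20 nM enzyme, 500 nM peptide, 20 uM SAM; 2 h RT.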
L3MBTL1 inh – blocks human L3MBTL1. 230,000 compounds, 0.66% hits. Potency, µM (series often up to 57.1 µM), actives largely listed as inhibitors. AlphaScreen L3MBTL1–H3K9me1 peptide binding. AID 485360; also: nearly all actives have a fitted effect of over 60% in size
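AlphaScreen assay: L3MBTL1 (50 nM final) was preincubated 30 min at room temperature with biotinylated H3(1-15)K9me1 peptide (75 nM final), then 30 min with library compounds; streptavidin donor and nickel chelate acceptor beads (10 ug/mL final) added, 30 min dark.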
HP1b binding inh – inhibitors of HP1-beta chromodomain binding to methylated histone tails. Potency, µM (titrated, usually from 114 µM), hits mostly inhibitors. AlphaScreen HP1-beta / biotin-H3K9me3 peptide binding. P83916. 390,000 compounds, 0.56% hits; also: nearly all actives have a fitted effect of over 70% in size
Target sequence (P83916 whole entry, looked up): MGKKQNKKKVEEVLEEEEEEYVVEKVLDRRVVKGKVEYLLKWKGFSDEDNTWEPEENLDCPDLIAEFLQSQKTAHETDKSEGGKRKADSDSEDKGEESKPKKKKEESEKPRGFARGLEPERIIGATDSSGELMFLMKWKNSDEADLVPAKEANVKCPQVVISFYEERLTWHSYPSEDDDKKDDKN
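HP1-beta protein (50 nM final) preincubated 30 min at room temperature with biotinylated H3(1-18)K9me3 peptide (50 nM) in PBS pH 7.4, 0.01% Tween-20, then compound added for 30 min. AlphaScreen streptavidin donor/nickel chelate acceptor beads (10 ug/mL final), 30 min dark, luminescence read.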
BAZ2B inh – inhibitors of human BAZ2B bromodomain; Q9UIF8; AlphaScreen BAZ2B-H3K14Ac peptide displacement; Potency, µM (titrated, usually from 114 µM), actives largely listed as inhibitors; 360,000 compounds, 4.4% hits; also: nearly all actives have a fitted effect of over 60% in size
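In this displacement format the biotinylated H3(5-23) peptide acetylated at Lys14 serves as ligand at 50 nM, with BAZ2B at 50 nM in PBS pH 7.4 containing 0.01% Tween-20. Donor and acceptor beads are 10 ug/mL final.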
Numbers stand for hits; n = inactive; u = inconclusive; x = not tested or not shown; [ ] = another dose, or the depositor's remark. Unless noted, calls follow the shape of the dose curve; as a rule, active = well fitted inhibition curve with a large enough effect; inconclusive = small, poorly fitted or top-dose-only effect; inactive = no such curve, though single readings can be large or run the other way.

SMILES	JMJD2A Tudor inh	PI5P4K alpha inh	G9a inh	L3MBTL1 inh	HP1b binding inh	BAZ2B inh
CC(C)N(Cc1ccccc1)C(=O)CCS(=O)(=O)c1cc2c(cc1Cl)NC(=O)CO2	n	x	n	x	n	n
O=C(CN1C(=O)c2ccc([N+](=O)[O-])cc2C1=O)Nc1nccs1	n	n	50µM	n	n	n
COc1cc(NC(=O)CC2C(=O)N(c3cccc(C)c3)C(=O)N2Cc2cccs2)cc(OC)c1 (stereo not drawn)	n	x	u	x	n	n
O=C(CSc1ccc(-c2cccc([N+](=O)[O-])c2)nn1)NCc1ccccc1	n	n	n	n	n	n
COc1ccc2c(c1)C(c1cc(OC)c(OC)c(OC)c1)CC(=O)O2 (stereo not drawn)	x	x	n	x	x	x
Cc1noc(NS(=O)(=O)c2ccc(N/C=C\C(=O)c3cccc4ccccc34)cc2)c1C	u	u	u	n	u	50µM
N#CC1=C(N)Nc2ncnn2C1c1ccc(F)cc1 (stereo not drawn)	n	n	39.8µM	n	n	n
Brc1ccc(C2Nc3cccc4cccc(c34)N2)cc1	u	n	x	x	u	x
COc1cc(C(=O)NC(=S)Nc2ccc(Cl)cn2)cc(OC)c1OC	16µM	n	n	x	n	n
CCCCNC(=S)NCc1ccc2[nH]c3c(c2c1)CCCC3	40µM	n	u	x	u	x
O=C(O)[C@H](CSCc1ccccc1)NS(=O)(=O)c1ccc(F)cc1	u	n	10µM	n	n	n
CCOCCc1nn2c(=O)cc(COC(=O)C3CCCCC3)nc2s1	n	x	n	x	n	n
CCCSc1ncc(Cl)c(C(=O)Nc2scc(-c3ccc(C)cc3)c2C(=O)OCC)n1	n	x	n	x	n	n
COc1cccc(/C=C2\CC(C)Cc3c2nc2ccccc2c3C(=O)O)c1OC (stereo not drawn)	n	n	50.1µM	x	n	n
CCOC(=O)c1c(CN2CCN(C)CC2)oc2ccc(O)cc12	n	n	50µM	n	n	u
O=C(O)c1ccc(-n2cccc2/C=C2/NC(=O)N(c3ccccc3)C2=O)cc1	25µM	u	8.9µM	x	16µM	13µM
COc1ccc2c(c1)CCc1sc(NC(=O)c3ccc(C)cc3)nc1-2	n	n	n	n	n	n
CC(C)Cn1c(-c2csc3c2CCCC3)n[nH]c1=S	79µM	n	8.9µM	n	n	u
COCCn1c(-c2ccccc2)cnc1SCC(=O)Nc1cccc2ccccc12	50.1µM	n	31.6µM	n	u	44.7µM
CCOC(=O)c1c(C)[nH]c(C)c1S(=O)(=O)N(C)CC(=O)Nc1ccc(C)cc1Br	n	x	n	x	n	n
Cc1cc(C(=O)NNc2ccc(F)cc2F)no1	n	n	n	n	n	n
O=C(C1CCCO1)N1CCN(C(c2ccccc2)c2ccccc2)CC1 (stereo not drawn)	n	x	8.9µM	n[11.4 µM]	n	n
O=C(N/N=C/c1ccccc1Br)c1cccc(S(=O)(=O)N2CCOCC2)c1	n	n	n[12.7 µM]	n	n	n
N#C/C(=C/c1cn[nH]c1-c1ccc(Br)cc1)C(=O)O	n	-76.4	n	x	n	n
N#Cc1cccc(NC(=O)N2CCCC3(CCN(C(=O)c4cccc(F)c4)CC3)C2)c1	x	x	n[12.7 µM]	x	x	x
SMILES	JMJD2A Tudor inh	PI5P4K alpha inh	G9a inh	L3MBTL1 inh	HP1b binding inh	BAZ2B inh
C[C@@H]1[C@@H](Sc2ccccc2)CC(=O)O[C@@H]1c1ccc(-c2ccccc2)cc1	n	n	x	x	n	x
Clc1ccccc1C1Nc2cccc3cccc(c23)N1	u	n	x	u	u	71µM
CCOC(=O)c1cc2c(ccn2C)n1CC(=O)N1CCC(Cc2ccccc2)CC1	35.5µM	x	39.8µM	u	u	25.1µM
NC(=O)c1ccc(NC(=O)CSC2=Nc3ccccc3C3CC=NN23)cc1 (stereo not drawn)	n	n	12.6µM	x	n	n
O=c1c(-c2cccs2)nc2cnc(N3CCOCC3)nc2n1Cc1cccs1	x	x	n[0.501 µM]	x	x	x
COc1ccc(C(=O)CSc2nnc(CNC(=O)c3ccc(OC)c(OC)c3)n2C)cc1	44.7µM	n	n[12.7 µM]	n	n	n
COc1ccc(NC(=O)CC2CC3CCC2C3)cn1 (stereo not drawn)	n	n	n	n	n	n
Cc1n[nH]c(=O)nc1NCc1ccccc1	n	n	n	n	n	n
CCOc1ccc(NC(=O)CCc2nc3cccnc3n2Cc2ccc(OC)cc2)cc1	n	x	n	x	n	n
CCCc1cc(=O)[nH]c(SCC(=O)N(Cc2ccccc2)C(C)C)n1	n	n	1µM	x	n	u
O=C(NCCc1cccc(Cl)c1)c1cccc(-n2cnnn2)c1	n	n	45µM	n	n	n
COC(=O)c1sc2cccc(F)c2c1S(=O)(=O)N1CCN(c2ccccc2OC)CC1	n	x	u	x	n	n
COc1ccc(CCNc2nc3cc(OC)c(OC)cc3c3nc(-c4ccccc4)nn23)cc1OC	n	x	n	x	n	u
CCOc1ccccc1CNC(=O)c1cnn(-c2ccc(C)cc2)c1-n1cccc1	n	x	n	x	n	n
C=CCn1c(N)c(C(=O)N2CCOCC2)sc1=S	n	x	u	x	n	n
CCSc1ncnc2c1sc1nc(-c3ccco3)c3c(c12)CC(C)(C)OC3	x	x	x	n	x	n
CC(C)Cn1c(-c2ccccc2)nc2ccccc2c1=O	n	n	n	n	n	n
CCOc1ccccc1NC(=O)CSc1nc2ccccc2c(=O)n1CC1CCCO1 (stereo not drawn)	n	n	4.47µM	x	n	n
O=S(=O)(c1ccccc1)N1CCC2(CCCN(Cc3cc(C(F)(F)F)cc(C(F)(F)F)c3)C2)CC1	x	x	n[12.7 µM]	x	x	x
COc1ccc(OC)c(CCNC(=O)c2cc3cccc4c3n2CCS4)c1	u	x	u	x	n	u
COC(=O)c1c(NC(=O)CCCOc2ccc(C)cc2)sc2c1CCCC2	n	x	14.1µM	x	n	n
COc1ccc(CC(=O)Nc2c(C(=O)N3CCN(c4ccccc4F)CC3)oc3ccccc23)cc1OC	n	x	n	x	n	n
CC1CCN(CCOCCSc2ccc(Cl)cc2)CC1	7.1µM	n	x	n	u	50µM
Cc1ccc(NNC(=O)c2cc(C)on2)c(C)c1	n	n	11µM	n	n	n
O=C1NC(=O)c2cc(Nc3ccc(F)cc3)c(Nc3ccc(F)cc3)cc21	x	x	14µM	x	x	x
O=C(CSc1nc(-c2ccccc2)c(-c2ccccc2)[nH]1)NCC1CCCO1 (stereo not drawn)	n	n	28.2µM	x	n	u
